Some test systems named below: T-47D breast; BT-549 breast; MDA-MB-435 melanoma; SW-620 colon; MCF7 breast; HCT-116 colon; HCC-2998 colon; KM12 colon.
What all share (assay): NCI-60 one-dose screen, 48 h (100 = growth as untreated, 0 = no growth, -100 = all killed)
Common to all, as to details: 10 µM unless noted

This is part of a sample that, as a whole, favours compounds with a hit. Of some 83,000 tested, about 20% had one in any assay.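 48-hour exposure, single concentration, 96-well plates; percent growth endpoint where 0 means no net growth. Active: below 10.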 Values without a mark were called inactive. The source made the active and inactive calls.

On to `Clc1ccc(/C=C/c2nc(N3CCOCC3)c3nc(Cl)c(Cl)cc3n2)cc1`, for which the growth with T-47D breast is 73%; in the assay with BT-549 breast, 93.6%; with MDA-MB-435 melanoma it was 98.1%; with SW-620 colon, 114%; in the assay with MCF7 breast it was 56.8%; in the assay with HCT-116 colon, 83.7%. Also, the growth in the assay on HCC-2998 colon is 94.4%; with KM12 colon it was 114%.
Consider `C=C1C(=O)O[C@H]2[C@H]1CC/C(COC(=O)NCCc1ccc(OC)cc1)=C\CC[C@@]1(C)O[C@@H]21`, for which the growth is -5.43% (active) in the assay with T-47D breast; 8.9% (active) in the assay on BT-549 breast; 21.5% in the assay with MDA-MB-435 melanoma; -65.6% (active) in the assay on SW-620 colon; 2.77% (active) in the assay with MCF7 breast; -58.4% (active) in the assay with HCT-116 colon. Also, the values for the growth in the assay on HCC-2998 colon and in the assay on KM12 colon were 71.1% and 56.9%, respectively.
`COC(=O)c1cc(-c2cccs2)c(C#N)c(N)c1C#N`: the growth is 69.1% with T-47D breast; 107% in the assay with BT-549 breast; 104% with MDA-MB-435 melanoma; 102% in the assay with SW-620 colon; 67.7% in the assay with MCF7 breast; 95.5% in the assay on HCT-116 colon. Besides, the growth with HCC-2998 colon was 106%; in the assay with KM12 colon, 108%.
As for `NS(=O)(=O)c1ccc(CN2C(=O)c3cccc4cccc(c34)C2=O)cc1`, the growth in the assay with T-47D breast is 78.1%; in the assay on BT-549 breast, 96.2%; in the assay with MDA-MB-435 melanoma, 114%; in the assay with SW-620 colon, 104%; in the assay with MCF7 breast it was 93.9%; in the assay on HCT-116 colon, 92.7%. For the same compound, the growth is 107% in the assay on HCC-2998 colon and 99.1% in the assay with KM12 colon.
Take `O=C1c2ccccc2C(=O)c2c1oc1oc3c(c(=O)c21)c(=O)n(-c1ccccc1)c1ccccc31`: the growth is 4.47% (active) in the assay with T-47D breast; 12.3% with BT-549 breast; 87.8% with MDA-MB-435 melanoma; 18.6% in the assay on SW-620 colon; 51.6% in the assay on MCF7 breast; 41.7% in the assay on HCT-116 colon. For the same compound, the growth in the assay with HCC-2998 colon is 42.9%; in the assay on KM12 colon, 18.9%.
In the case of `CCCCCCOc1ccc(C2(Cl)c3ccccc3N(C)c3ccccc32)cc1`, the growth in the assay on T-47D breast was 44.2%; in the assay on BT-549 breast, 86.5%; in the assay with MDA-MB-435 melanoma, -23.5% (active); in the assay on SW-620 colon, 7.18% (active); in the assay with MCF7 breast it was 0.626% (active); with HCT-116 colon, 16.1%. The values for the growth in the assay with HCC-2998 colon and with KM12 colon were 59.8% and 62.9%, respectively.
As for `COc1cc(/C=C2\C=C(c3ccc(F)cc3)N(Cc3ccccc3)C2=O)cc(OC)c1OC`, the growth in the assay on T-47D breast was 49.1%; in the assay on BT-549 breast, 77.3%; in the assay with MDA-MB-435 melanoma, 75.2%; in the assay with SW-620 colon, 77.4%; in the assay on MCF7 breast, 50.8%; with HCT-116 colon, 42.2%. Moreover, the results for the growth in the assay with HCC-2998 colon and in the assay on KM12 colon were 103% and 63.1%, respectively.
Regarding `C=C1C(=O)O[C@H]2[C@H]1CC/C(Cn1cc(-c3ccccc3C(F)(F)F)nn1)=C\CC[C@@]1(C)O[C@@H]21`, the growth in the assay with T-47D breast was -82.4% (active); in the assay with BT-549 breast, -60.4% (active); with MDA-MB-435 melanoma, 4.12% (active); with SW-620 colon, -62.9% (active); in the assay with MCF7 breast it was -70.5% (active); in the assay on HCT-116 colon, -99.1% (active). The growth with HCC-2998 colon was -45.9% (active); in the assay with KM12 colon, 36.5%.
Regarding `N#Cc1ccc(NC(=O)c2ccc3cccnc3c2O)cc1`, the growth with T-47D breast was 27.3%; in the assay on BT-549 breast, 27.7%; in the assay with MDA-MB-435 melanoma, 26.2%; in the assay with SW-620 colon, 23.1%; in the assay with MCF7 breast, 15.8%; with HCT-116 colon, 20.3%. Also, the results for the growth with HCC-2998 colon and in the assay with KM12 colon were 44.6% and 25.7%, respectively.
`COc1ccc(/C=N/NC(=O)Cn2c(Cc3cccc4ccccc34)nc3ccccc32)cc1`: the growth in the assay on T-47D breast was 85.8%; in the assay on BT-549 breast it was 107%; in the assay with MDA-MB-435 melanoma it was 103%; with SW-620 colon, 109%; with MCF7 breast, 92.4%; with HCT-116 colon, 100%. The growth is 107% with HCC-2998 colon and 98% in the assay on KM12 colon.
As to `COc1ccc(-c2nc3sccn3c2-c2ccnc(NCCNS(=O)(=O)c3ccc(C(F)(F)F)cc3)n2)cc1`, the growth with T-47D breast is -11.8% (active); in the assay with BT-549 breast, 2.22% (active); in the assay on MDA-MB-435 melanoma it was 2.65% (active); in the assay with SW-620 colon, 33.7%; in the assay on MCF7 breast, 8.53% (active); with HCT-116 colon, 10%. For the same compound, the growth with HCC-2998 colon was 23.7%; in the assay with KM12 colon, 4.4% (active).
Take `NC(=O)c1c(NC(=O)c2ccc3c(c2)OCO3)sc2c1CCC(=O)C2`: the growth is -39.7% (active) in the assay with T-47D breast; -6.08% (active) in the assay on BT-549 breast; 2.97% (active) with MDA-MB-435 melanoma; -10.8% (active) in the assay on SW-620 colon; -7.93% (active) with MCF7 breast; -56.3% (active) in the assay with HCT-116 colon. Besides, the growth is 12.5% in the assay with HCC-2998 colon and -20.6% (active) with KM12 colon.
In the case of `O=c1[nH]c2ccccc2cc1-c1nnc(Cc2ccccc2)o1`, the growth with T-47D breast was 42.2%; in the assay on BT-549 breast, 48.9%; with MDA-MB-435 melanoma, 52.9%; in the assay on SW-620 colon it was 45%; in the assay on MCF7 breast, 20.5%; in the assay with HCT-116 colon, 7.52% (active). For the same compound, the growth in the assay with HCC-2998 colon was 78.9%; in the assay on KM12 colon it was 77.8%.
With `OCc1c(-c2ccccc2)nc2sccn12`, the growth is 104% in the assay on T-47D breast; 59.3% in the assay with BT-549 breast; 114% with MDA-MB-435 melanoma; 98.3% with SW-620 colon; 103% in the assay with MCF7 breast; 104% with HCT-116 colon. Further, in the assay on KM12 colon, the growth is 97.6%.
Turning to `COc1cc(NC(=O)CCl)ccc(=O)c1`, the growth in the assay on T-47D breast was 67.1%; in the assay with BT-549 breast, 58.9%; with MDA-MB-435 melanoma, 69.8%; in the assay on SW-620 colon it was 69.8%; with MCF7 breast, 56.8%; in the assay with HCT-116 colon, 62.6%. Moreover, the growth with HCC-2998 colon was 105%; in the assay on KM12 colon, 89.6%.
As for `COc1cc(OC)c(C(=O)/C=C/c2cccc(C(F)(F)F)c2)c(OC)c1`, the growth was 16.4% in the assay on T-47D breast; -2.51% (active) with BT-549 breast; 16.2% with MDA-MB-435 melanoma; 0.796% (active) in the assay with SW-620 colon; 17% with MCF7 breast; 2.79% (active) in the assay on HCT-116 colon. Besides, the growth in the assay on KM12 colon is 11%.
